Experimental findings from PubChem BioAssay (EPA / NIEHS) are described below.

Several values for one entry are separate records, joined by “and”; a condition that tells them apart may be missing. Equal entries are not always repeated. Results filed as inconclusive are left out. More than one record can exist for a structure, and the calls need not agree. Activity calls are given as the source filed them. The calls were made as follows, unless noted: active = hit-call score of the fitted dose curve at least 0.9, where 1 is the maximum; inactive = score below 0.9.

Assay [1] addresses human RAR-related Orphan Receptor gamma (RORg), RORC (gene 6097) (UniProt P51449). Put plainly: ATG_RORg_TRANS: Attagene TRANS-FACTORIAL HepG2 Assay for human RAR-related Orphan Receptor gamma (RORg) (AID 2283011; active = hit-call score of the fitted dose curve at least 0.9, where 1 is the maximum). In outline: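 Reporter transcripts from a transfected RORg-GAL4 chimera in HepG2 cells were quantified 24 h after dosing by RT-PCR, 6-FAM labelling, HpaI digestion and capillary electrophoresis; increases over DMSO baseline were fitted.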

In assay [2] the target is human Thyroid Receptor alpha (THRa1), THRA (gene 7067) (UniProt P10827). Nature of the assay: ATG_THRa1_TRANS: Attagene TRANS-FACTORIAL HepG2 Assay for human Thyroid Receptor alpha (THRa1) (AID 2283014; active = hit-call score of the fitted dose curve at least 0.9, where 1 is the maximum). In outline:
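Transcripts from GAL4-UAS-driven reporters, measured after 24 h compound exposure by RT-PCR plus capillary electrophoresis of 6-FAM-labeled fragments, were fitted for gain of signal relative to DMSO. Cells: transiently transfected HepG2 expressing NR-Gal4 chimeras.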

Read-out in assay [3]: E-selectin (Homo sapiens) (UniProt P16581)
Put plainly: BSK_3C_Eselectin: BioMAP Diversity Plus: 3C Assay for Eselectin Biomarker Activity (AID 2283015).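 As to outcome: cell surface E-selectin protein quantified by ELISA 24 h after dosing.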 The note with it: primary human endothelial cells (HUVEC); actives raise or lower the signal. In a few lines:
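E-selectin ELISA readout, fitted bidirectionally relative to DMSO, taken 24 h post-dosing in HUVEC cultures of the 3C system. Overt cytotoxicity tracked with sulforhodamine B staining of parallel wells.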

Read-out in assay [4]: Interleukin-1 alpha (IL1a), IL1A (gene 3552)
Put plainly: BSK_BE3C_IL1a: BioMAP Diversity Plus: BE3C Assay for Interleukin-1 alpha (IL1a) Biomarker Activity (AID 2283016). The note with it: primary human bronchial epithelial cells; actives raise or lower the signal. In outline:
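Signal from IL-1a ELISA, taken 24 h after chemical dosing of human bronchial epithelial cells, is compared with DMSO as baseline using bidirectional curve fitting.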

Read-out in assay [5]: Monocyte Chemoattractant Protein-1 (MCP1), CCL2 (gene 6347)
Put plainly: BSK_3C_MCP1: BioMAP Diversity Plus: 3C Assay for Monocyte Chemoattractant Protein-1 (MCP1) Biomarker Activity (AID 2283017). Particulars: primary human endothelial cells (HUVEC); actives raise or lower the signal. In outline:
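MCP-1 was measured by ELISA 24 h after dosing in primary HUVEC 3C cultures and fitted in both directions relative to DMSO; cytotoxicity was checked by SRB total-protein staining in parallel wells.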

Read-out in assay [6]: Monocyte Chemoattractant Protein-1 (MCP1), CCL2 (gene 6347)
Nature of the assay: BSK_4H_MCP1: BioMAP Diversity Plus: 4H Assay for Monocyte Chemoattractant Protein-1 (MCP1) Biomarker Activity (AID 2283018). Particulars: primary human endothelial cells (HUVEC); actives raise or lower the signal. In outline:
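Endothelial cells from umbilical vein were treated with test chemical, then after 24 h MCP-1 levels were quantified by ELISA; endpoint values came from bidirectional fitting with DMSO as baseline of activity.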

Read-out in assay [7]: Human Leukocyte Antigen - DR isotype (HLADR), HLA-DRA (gene 3122)
Nature of the assay: BSK_3C_HLADR: BioMAP Diversity Plus: 3C Assay for Human Leukocyte Antigen - DR isotype (HLADR) Biomarker Activity (AID 2283019).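 As to outcome: ELISA of cell-surface HLA-DR on HUVEC 24 h after dosing.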 Particulars: primary human endothelial cells (HUVEC); actives raise or lower the signal. In a few lines:
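Bidirectional fitting against DMSO was applied to the HLA-DR ELISA signal from human umbilical vein endothelial cells, 24 h post-dose. Cytotoxicity came from parallel SRB total-protein staining; 3C proliferation was counted by SRB at 48 h.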

Read-out in assay [8]: Interleukin-8 (IL8), CXCL8 (gene 3576)
Nature of the assay: BSK_3C_IL8: BioMAP Diversity Plus: 3C Assay for Interleukin-8 (IL8) Biomarker Activity (AID 2283020). The note with it: primary human endothelial cells (HUVEC); actives raise or lower the signal. In a few lines:
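Endothelial primary cells of human umbilical vein origin are dosed with chemical; after 24 h the IL-8 biomarker is measured by ELISA, and concentration–response is fitted in both directions versus DMSO.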

For assay [9], the target named is human Vitamin D Receptor (VDR), VDR (gene 7421) (UniProt P11473). Put plainly: ATG_VDR_TRANS: Attagene TRANS-FACTORIAL HepG2 Assay for human Vitamin D Receptor (VDR) (AID 2283022; active = hit-call score of the fitted dose curve at least 0.9, where 1 is the maximum). In outline:
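Transactivation by an exogenous VDR-Gal4 chimera in transiently transfected HepG2 cells was measured as reporter transcript level 24 hours after chemical treatment. RT-PCR products were analysed by capillary electrophoresis and fitted in the positive direction relative to DMSO.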

Assay [10] in a line: BSK_3C_SRB: Viability Assessment in the BioMAP Diversity Plus: 3C Assay (AID 2283023).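 Also: fitted both ways against DMSO so a hit may be signal rise or drop.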 Particulars: primary human endothelial cells (HUVEC). In a few lines:
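Cytotoxicity readout in parallel HUVEC 3C cultures: after 24 h compound exposure, cells fixed with 10% TCA, stained with 0.1% SRB and read at 560 nm. Gain or loss relative to DMSO fitted.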

Read-out in assay [11]: Matrix Metallopeptidase 1 (MMP1), MMP1 (gene 4312)
Put plainly: BSK_BE3C_MMP1: BioMAP Diversity Plus: BE3C Assay for Matrix Metallopeptidase 1 (MMP1) Biomarker Activity (AID 2283024). The note with it: primary human bronchial epithelial cells; actives raise or lower the signal. In outline:
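MMP1 signal, measured by ELISA after a 24 h chemical exposure of human primary bronchial epithelial cells, is analysed with bidirectional fitting using DMSO as negative control.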

A short description of assay [12]: BSK_3C_Vis: BioMAP Diversity Plus: 3C Assay for Morphology Visualization (AID 2283025).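 Also: fitted both ways so gain or loss versus DMSO counts.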 The note with it: primary human endothelial cells (HUVEC). In a few lines:
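Morphology read by light microscopy serves as a background control for the multiplexed 3C assay in human umbilical vein endothelial cells, taken 24 h after dosing, with DMSO as the negative control and bidirectional curve fitting.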

Assay [13] is described as follows: BSK_4H_SRB: Viability Assessment in the BioMAP Diversity Plus: 4H Assay (AID 2283027).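 Also: cells exposed to compound for 24 h before staining.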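 As to AC50: curves fitted both ways versus DMSO so AC50 may be loss or gain.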 Particulars: primary human endothelial cells (HUVEC). In a few lines:
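Cytotoxicity read-out in primary human endothelial cells: after 24 h compound exposure, cells were TCA-fixed (10%), stained with 0.1% SRB and absorbance taken at 560 nm. Values fitted in both directions relative to DMSO.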

Assay [14] can be described thus: BSK_BE3C_SRB: Viability Assessment in the BioMAP Diversity Plus: BE3C Assay (AID 2283028).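 As to AC50: fitted both ways so AC50 may mark signal gain or loss versus DMSO.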 Particulars: primary human bronchial epithelial cells. In a few lines: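 Cytotoxicity read-out: SRB (0.1%) staining of TCA-fixed (10%) human lung bronchial epithelial cells, absorbance 560 nm, 24 h post-dosing. Curves fitted both directions relative to DMSO.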
Read-out in assay [15]: Thrombomodulin, THBD (gene 7056)
Put plainly: BSK_3C_Thrombomodulin: BioMAP Diversity Plus: 3C Assay for Thrombomodulin Biomarker Activity (AID 2283029). The note with it: primary human endothelial cells (HUVEC); actives raise or lower the signal. In outline: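 Endothelial cells from umbilical vein are dosed with test chemical and incubated 24 h. Thrombomodulin is then quantified by ELISA, with DMSO serving as negative control and activity baseline.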

Read-out in assay [16]: Urokinase-type plasminogen activator receptor (uPAR), PLAUR (gene 5329)
Nature of the assay: BSK_4H_uPAR: BioMAP Diversity Plus: 4H Assay for Urokinase-type plasminogen activator receptor (uPAR) Biomarker Activity (AID 2283030). Particulars: primary human endothelial cells (HUVEC); actives raise or lower the signal. In a few lines:
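uPAR level read by ELISA on HUVEC cultures (BioMAP 4H) 24 h post-dosing, analyzed for gain or loss relative to DMSO. Parallel SRB staining assessed overt cytotoxicity.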

The target in assay [17] is Retinoic acid receptor RXR-alpha (Homo sapiens) (UniProt P19793). Put plainly: ATG_RXRa_TRANS: Attagene TRANS-FACTORIAL HepG2 Assay for human Retinoid X Receptor alpha (RXRa) (AID 2283012; active = hit-call score of the fitted dose curve at least 0.9, where 1 is the maximum). In outline: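 Measures exogenous chimeric NR-GAL4 activity in transfected HepG2 liver cells after 24 h of dosing. Induced reporter mRNA was detected by RT-PCR with capillary electrophoresis, and gain of signal was analysed against DMSO.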
Sequence of Retinoic acid receptor RXR-alpha (Homo sapiens) (P19793 whole entry, looked up, the tested form may be a part): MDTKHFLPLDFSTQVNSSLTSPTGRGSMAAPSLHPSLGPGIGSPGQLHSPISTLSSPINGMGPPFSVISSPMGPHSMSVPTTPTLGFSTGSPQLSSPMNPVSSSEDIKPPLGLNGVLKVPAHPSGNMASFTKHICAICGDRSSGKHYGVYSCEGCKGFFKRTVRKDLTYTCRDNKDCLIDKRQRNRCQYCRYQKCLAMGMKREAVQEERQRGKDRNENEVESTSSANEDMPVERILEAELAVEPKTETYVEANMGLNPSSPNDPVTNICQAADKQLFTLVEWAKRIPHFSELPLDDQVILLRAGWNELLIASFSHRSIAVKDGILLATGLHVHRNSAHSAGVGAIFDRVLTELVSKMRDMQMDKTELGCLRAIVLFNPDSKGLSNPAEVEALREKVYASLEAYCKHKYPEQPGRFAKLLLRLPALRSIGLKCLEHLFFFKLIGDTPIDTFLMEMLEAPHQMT

The target of assay [18] is human Retinoid X Receptor beta (RXRb), RXRB (gene 6257) (UniProt P28702). Nature of the assay: ATG_RXRb_TRANS: Attagene TRANS-FACTORIAL HepG2 Assay for human Retinoid X Receptor beta (RXRb) (AID 2283013; active = hit-call score of the fitted dose curve at least 0.9, where 1 is the maximum). In outline: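 Chimeric receptor-Gal4 activity was assessed in transiently transfected human HepG2 cells after 24 h exposure. Transcripts from GAL4-UAS reporters were quantified by fluorescent RT-PCR and capillary electrophoresis, with DMSO as negative control and baseline.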
Sequence of human Retinoid X Receptor beta (RXRb), RXRB (gene 6257) (P28702 whole entry, looked up, the tested form may be a part): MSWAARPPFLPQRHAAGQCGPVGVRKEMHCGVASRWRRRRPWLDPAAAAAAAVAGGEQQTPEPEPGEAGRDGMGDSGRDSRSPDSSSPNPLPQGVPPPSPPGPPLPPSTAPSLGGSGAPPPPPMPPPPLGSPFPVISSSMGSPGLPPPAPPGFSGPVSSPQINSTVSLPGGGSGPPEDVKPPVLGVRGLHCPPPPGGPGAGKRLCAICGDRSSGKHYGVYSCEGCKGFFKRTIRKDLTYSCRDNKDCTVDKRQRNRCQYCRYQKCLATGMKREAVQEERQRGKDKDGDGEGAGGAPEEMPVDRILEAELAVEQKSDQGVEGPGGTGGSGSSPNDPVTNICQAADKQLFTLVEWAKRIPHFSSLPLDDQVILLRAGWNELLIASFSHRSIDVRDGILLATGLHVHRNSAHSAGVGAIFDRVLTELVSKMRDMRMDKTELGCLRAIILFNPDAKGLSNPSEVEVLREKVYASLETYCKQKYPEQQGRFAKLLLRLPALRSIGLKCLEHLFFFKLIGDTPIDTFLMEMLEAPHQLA

Read-out in assay [19]: Pselectin, SELP (gene 6403)
Put plainly: BSK_4H_Pselectin: BioMAP Diversity Plus: 4H Assay for Pselectin Biomarker Activity (AID 2283026). The note with it: primary human endothelial cells (HUVEC); actives raise or lower the signal. In a few lines:
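Endothelial primary cells (human umbilical vein) are dosed, incubated 24 h, and assayed for surface P-selectin by ELISA; responses in either direction are fitted relative to the DMSO negative control.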

Sequence of E-selectin (Homo sapiens) (P16581 whole entry, looked up): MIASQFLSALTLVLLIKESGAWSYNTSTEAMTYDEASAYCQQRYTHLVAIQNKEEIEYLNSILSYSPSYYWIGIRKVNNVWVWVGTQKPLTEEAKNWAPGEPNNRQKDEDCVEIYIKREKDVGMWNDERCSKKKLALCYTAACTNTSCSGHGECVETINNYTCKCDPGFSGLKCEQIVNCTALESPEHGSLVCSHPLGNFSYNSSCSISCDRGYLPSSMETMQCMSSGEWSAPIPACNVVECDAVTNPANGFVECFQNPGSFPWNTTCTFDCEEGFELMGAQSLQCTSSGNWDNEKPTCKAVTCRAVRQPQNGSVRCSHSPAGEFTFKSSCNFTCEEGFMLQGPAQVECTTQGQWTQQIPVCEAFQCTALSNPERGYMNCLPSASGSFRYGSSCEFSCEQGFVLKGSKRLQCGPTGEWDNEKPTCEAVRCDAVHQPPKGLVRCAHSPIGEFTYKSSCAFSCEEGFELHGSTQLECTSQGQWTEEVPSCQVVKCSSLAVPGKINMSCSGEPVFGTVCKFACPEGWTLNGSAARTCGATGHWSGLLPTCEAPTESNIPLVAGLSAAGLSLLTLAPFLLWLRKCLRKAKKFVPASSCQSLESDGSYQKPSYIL
Sequence of human Thyroid Receptor alpha (THRa1), THRA (gene 7067) (P10827 whole entry, looked up, the tested form may be a part): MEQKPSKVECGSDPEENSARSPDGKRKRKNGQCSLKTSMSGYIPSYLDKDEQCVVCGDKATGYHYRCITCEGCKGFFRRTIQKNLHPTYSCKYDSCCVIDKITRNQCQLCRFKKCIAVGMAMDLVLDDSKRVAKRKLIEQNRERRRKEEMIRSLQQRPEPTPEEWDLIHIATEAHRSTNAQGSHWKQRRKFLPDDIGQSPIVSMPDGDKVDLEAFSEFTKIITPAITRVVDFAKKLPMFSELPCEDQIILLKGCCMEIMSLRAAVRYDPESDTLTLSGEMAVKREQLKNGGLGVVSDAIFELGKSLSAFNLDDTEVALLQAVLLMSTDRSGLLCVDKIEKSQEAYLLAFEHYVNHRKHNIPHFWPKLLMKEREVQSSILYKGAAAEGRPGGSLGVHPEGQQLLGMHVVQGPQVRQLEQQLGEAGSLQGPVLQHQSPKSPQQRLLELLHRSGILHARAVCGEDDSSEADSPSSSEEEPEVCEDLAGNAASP
Sequence of human Vitamin D Receptor (VDR), VDR (gene 7421) (P11473 whole entry, looked up, the tested form may be a part): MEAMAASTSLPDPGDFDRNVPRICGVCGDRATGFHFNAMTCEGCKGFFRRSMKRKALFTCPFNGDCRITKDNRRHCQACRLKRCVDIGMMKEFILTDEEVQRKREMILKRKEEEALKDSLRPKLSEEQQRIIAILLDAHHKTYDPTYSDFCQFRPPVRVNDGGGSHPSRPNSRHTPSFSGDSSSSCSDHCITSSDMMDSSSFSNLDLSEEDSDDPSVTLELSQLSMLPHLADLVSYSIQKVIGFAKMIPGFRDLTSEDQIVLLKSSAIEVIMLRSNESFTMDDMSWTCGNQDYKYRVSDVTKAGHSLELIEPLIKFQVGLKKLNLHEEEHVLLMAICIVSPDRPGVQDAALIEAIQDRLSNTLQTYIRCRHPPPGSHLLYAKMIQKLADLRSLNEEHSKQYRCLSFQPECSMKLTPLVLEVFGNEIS
Sequence of human RAR-related Orphan Receptor gamma (RORg), RORC (gene 6097) (P51449 whole entry, looked up, the tested form may be a part): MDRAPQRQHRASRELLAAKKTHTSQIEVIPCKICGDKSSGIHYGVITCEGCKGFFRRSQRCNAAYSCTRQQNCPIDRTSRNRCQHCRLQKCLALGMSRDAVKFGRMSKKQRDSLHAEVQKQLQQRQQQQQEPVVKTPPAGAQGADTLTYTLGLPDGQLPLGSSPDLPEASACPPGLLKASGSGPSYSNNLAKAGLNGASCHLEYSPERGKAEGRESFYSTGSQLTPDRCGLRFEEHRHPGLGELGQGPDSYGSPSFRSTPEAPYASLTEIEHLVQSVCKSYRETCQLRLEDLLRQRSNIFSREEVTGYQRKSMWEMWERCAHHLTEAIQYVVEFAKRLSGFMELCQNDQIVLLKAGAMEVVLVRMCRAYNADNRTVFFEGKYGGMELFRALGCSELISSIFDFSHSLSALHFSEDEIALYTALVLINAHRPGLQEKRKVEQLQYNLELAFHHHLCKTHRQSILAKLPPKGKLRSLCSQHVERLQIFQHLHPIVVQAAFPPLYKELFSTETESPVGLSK

Regarding `CC(C)(C)c1ccc(O)c(O)c1`, the molecule was called inactive in [1], in assay [2], in [5], in assay [8], in [9] and in assay [11]. Moreover, the result in assay [14], in assay [15] and in assay [16] was inactive. Besides, the AC50 – broadly, the concentration giving half of the maximal activity seen – in assay [2] is 34.1 µM (active); in assay [3], 3.97 µM (active); in assay [4], 20 µM (active); in assay [6], 5.58 µM (active); in assay [7] it was 5.3 µM (active); in [10], 5.42 µM (active). For the same molecule, the half-maximal activity concentration (AC50) is 8.8 µM (active) in [12] and 5.52 µM (active) in assay [13].

Turning to `Cc1[nH]nc2c1N=C(c1ccccc1Cl)c1cc([N+](=O)[O-])ccc1N2`, the outcome in assay [17], in assay [18], in assay [2], in assay [5], in [8] and in assay [9] was inactive. Besides, the result in assay [11] and in assay [15] was inactive. The half-maximal activity concentration (AC50) was 3.2 µM (active) in assay [3]; 7.77 µM (active) in assay [4]; 10.4 µM (active) in assay [6]; 0.75 µM (active) in [10]; 0.645 µM (active) in assay [12]; 0.733 µM (active) in assay [13]. Besides, the AC50 is 20.3 µM (active) in assay [14] and 0.666 µM (active) in assay [16].

Turning to `CCCCCCCCCCCCCCC`, the molecule was called inactive in assay [1], in [18], in assay [3], in [4], in assay [5] and in assay [6]. Further, the result in assay [7], in [8], in assay [10], in assay [11], in assay [12] and in assay [13] was inactive. The result in assay [14], in assay [15] and in assay [16] was inactive.

On to `C=CC(F)(F)C(F)(F)C(F)(F)C(F)(F)F`, for which the result in assay [17] was inactive.

With `COC(=O)CC(C(C)=O)C(=O)OC` (stereo not given), the outcome in assay [1] and in [2] was inactive.

Take `CCC(=O)O`: the result in assay [17] and in assay [18] was inactive.

On to `Cc1ccccc1C(OCCN(C)C)c1ccccc1` (stereo not given), for which the result in assay [17] was inactive.

On to `CC(C)(c1ccc(Oc2ccc(N)cc2)cc1)c1ccc(Oc2ccc(N)cc2)cc1`, for which the molecule was classed as inactive in [1] and in [2].

Turning to `Cc1cccc2c1ccc1ccccc12`, the molecule was classed as inactive in [17], in assay [2], in assay [3], in [5], in assay [6] and in assay [8]. The outcome in assay [9], in [10], in assay [11], in assay [12], in assay [19] and in assay [13] was inactive. Further, the result in assay [14], in assay [15] and in assay [16] was inactive. In addition, the results for the half-maximal activity concentration (AC50) in assay [18] and in [4] were 22.6 µM (active) and 5.56 µM (active), respectively.

As to `CCCCCCCCCCCC`, the molecule was classed as inactive in assay [17], in assay [18], in [2], in assay [3], in assay [5] and in assay [6]. The result in assay [8], in [11], in [19], in [13], in [14] and in assay [15] was inactive. Moreover, the outcome in assay [16] was inactive. The AC50 is 20 µM (active) in assay [3]; 9.52 µM (active) and 8.11 µM (active) in [4]; 31.1 µM (active) and 30.4 µM (active) in assay [10]; 36.5 µM (active) in assay [15].

As to `Nc1ccn([C@@H]2O[C@H](CO)[C@@H](O)C2O)c(=O)n1` (stereo not given in full), the molecule was called inactive in [17] and in assay [18].

For the molecule `Cc1cc(C(C)(C)C)c(O)c(C(C)(C)C)c1`, the AC50 in assay [17] is 15.6 µM (active) and 865 nM (active); in assay [18] it was 918 nM (active) and 88 nM (active). In addition, the result in assay [2] was inactive.
